Inconclusive results are not listed. Active and inactive are the calls of the source. Calls come from the whole dose curve; as a rule, active = well fitted inhibition curve with a large enough effect; inconclusive = small, poorly fitted or top-dose-only effect; inactive = no such curve, though single readings can be large or run the other way.
Each compound was assayed on Zika virus NS2B-NS3 protease (linked construct) (assay: Primary screen NINDS Rhodamine qHTS for Zika virus inhibitors (AID 1347160; note: nearly all actives have a fitted effect of over 55% in size)). Settings: purified NS2B-NS3 protease, Rhodamine110 substrate fluorescence; series mostly up to 57.1 µM; activity change, negative = inhibition: at the top concentration.
Source text: Avindra Nath, Ph.D., National Institute of Neurological Disorders and Stroke (NINDS), Bethesda, MD
Radhakrishnan Padmanabhan, Ph.D., Georgetown University (GU), Washington D.C.
Zika Virus causes congenital defects, including microcephaly and is associated with Guillain-Barre syndrome, eningoencephalitis and myelitis in infected adult. […] Using a target-based approach, we hope to establish a screening paradigm to uncover novel, cell-active NS2B-NS3 protease (Zika Virus) specific inhibitors from NCATS' collection of small molecules using qHTS.
Four assay panel was created to identify potential Zika Virus inhibitors. Namely, (1) GU unlinked NS2B-NS3 AMC tagged protease qHTS, (2) GU unlinked NS2B-NS3 Rhodamine tagged protease qHTS, (3) NINDS linked NS2B-NS3 AMC tagged protease qHTS, (4) NINDS linked NS2B-NS3 Rhodamine tagged protease qHTS. Active compounds were re-acquired and re-screened to confirm inhibition. Inhibitors were further screened against various confirmatory and counterscreens in dose response format.
Early Translation Branch (ETB)
National Center for Advancing Translational Sciences (NCATS), Rockville, MD
National Institute of Health (NIH), Bethesda, Maryland
For the linked assay, Nath lab (NINDS) provided the purified linked NS2B-NS3 protease which is consists of hydrophilic domain of NS2B linked to the NS3 protease domain by a flexible (-[…]-) linker. Control compound aprotinin is obtained from Thermo Scientific (#78432; Waltham, Massachusetts). Rhodamine110 substrate ([N-Cbz]-Nle-Lys-Arg-Arg-Rhod110-Arg-Arg-Lys-Nle-[N-Cbz]) was purchased from either Genscript or Bachem.
1536-well Protease (Rhodamine110 Substrate) Assay:
Briefly, 3 microL of enzyme (25 nM final concentration), in assay buffer (10 mM Tris-HCl pH 8.0 with 0.01% Tween 20) were dispensed into a 1,536-well solid-bottom black plate (Greiner Bio One, Monroe, NC). Twenty-three nL of compounds (final concentration range 7.28 nM to 114 microM) or control Aprotinin (final concentration range 3.47 nM to 114 microM) were transferred via Wako Pin-tool (Wako Automation, Richmond, VA). Samples were incubated (room temperature, protected from light) for 15 minutes followed by a 1 microL Rhodamine110 substrate addition (1.5 microM final concentration). Plates were then immediately read on a ViewLux High-throughput CCD imager (PerkinElmer, Waltham, MA) equipped with FITC fluorescence optics (480(20) nm excitation, 540(25) nm emission), then incubated (room temperature, protected from light) for 15 minutes (~15% conversion). The change in fluorescence intensity over the 15-minute reaction period was normalized against no-inhibitor and no-enzyme controls and the resulting percent inhibition data were fitted to a 4-parameter Hill equation. Aprotinin was used as intraplate control.
% is set by controls: 0 for no effect and ±100 for the full control effect; potency is the fitted concentration of half-maximal effect.

| Compound | activity change, negative = inhibition | outcome | Potency |
| --- | --- | --- | --- |
| Cn1c(SCC(=O)N2CCC[C@H]2C(=O)Nc2ccccc2-c2ccccc2)nc2ccccc21 | 2.31% (inactive) |  |  |
| CC1CCCC(O)CC(=O)c2c(O)cc(O)cc2CC(=O)O1 (stereo not given) | 10.8% [at 33.1 µM] (inactive) |  |  |
| C=C1CCN([C@H](C)[C@](O)(Cn2cncn2)c2ccc(F)cc2F)CC1 | 23.8% (inactive) |  |  |
| O=C(Nc1cccc([N+](=O)[O-])c1)c1cccc(S(=O)(=O)N2CCCCCC2)c1 |  | inactive |  |
| CCC(CC)C(=O)OC12C(OC(=O)C(C)C)C(C)C3(O)C(C=C(CO)CC4(O)C(=O)C(C)=CC43)C1C2(C)C (stereo not given) | -5.06% [at 33.1 µM] (inactive) |  |  |
| Cc1ccc(OC[C@H](O)[C@H](C)NC(C)C)c2c1CCC2 | 46% (inactive) |  |  |
| CCn1c(=O)c(-c2ccc(Cl)cc2Cl)cc2cnc(Nc3ccc(N4CCNCC4)c(F)c3)nc21 | 42.6% (inactive) |  |  |
| Cc1cc(N2CCOCC2)ccc1Nc1nc(NC2CCCCC2)c2[nH]cnc2n1 |  | inactive |  |
| CCOc1ccc(CCNC(=O)c2cc3sc(Cl)cc3n2C)cc1OCC | -1.65% (inactive) |  |  |
| COc1cccc(-c2cn(-c3ccc(CCN4CCC(O)CC4)cc3)c3ncnc(N)c23)c1 | 108% (inactive) |  |  |
| CC[C@H](C(=O)Nc1ccccc1N1CCCC1)c1ccccc1 | -0.0501% (inactive) |  |  |
| Cn1ncnc1[C@@H]1c2n[nH]c(=O)c3cc(F)cc(c23)N[C@H]1c1ccc(F)cc1 | 22.6% (inactive) |  |  |
| CCCC(CCC)C(=O)Nc1ccn([C@@H]2O[C@H](CO)[C@@H](O)C2(F)F)c(=O)n1 | 3.55% (inactive) |  |  |
| COc1cc(OC)c2c(=O)[nH]c(-c3cc(C)c(OCCO)c(C)c3)nc2c1 | 17.9% (inactive) |  |  |
| Cc1nc2ccc(CN(C)c3ccc(C(=O)NC(CCC(=O)O)C(=O)O)s3)cc2c(=O)[nH]1 (stereo not given) | 12.6% (inactive) |  |  |
| CN1CC[C@@H](c2c(O)cc(O)c3c(=O)cc(-c4ccc(C(F)(F)F)cc4Cl)oc23)[C@@H]1CO | 56.4% (inactive) |  |  |
| C=C1C(=O)OC2C=C(C)CC/C=C(\CO)CC(O)C12 (stereo not given) | 2.77% (inactive) |  |  |
| Nc1nccc(-c2c(-c3ccc(F)cc3)ncn2C2CCCCC2)n1 | 97.4% (inactive) |  |  |
| O=C(CSc1nc2ccccc2c(=O)n1-c1ccccc1)Nc1ccc2c(c1)CCC2 | 7.97% (inactive) |  |  |
| CCCn1cc2c(nc(NC(=O)Nc3ccc(OC)cc3)n3nc(-c4ccco4)nc23)n1 | 21.6% (inactive) |  |  |

| Compound | activity change, negative = inhibition | outcome | Potency |
| --- | --- | --- | --- |
| CN1CCN(S(=O)(=O)c2ccc(-c3cnc(N)c(C(=O)Nc4cccnc4)n3)cc2)CC1 | -0.518% [at 33.1 µM] (inactive) |  |  |
| C/C=C(/C)C(=O)O[C@H]1C=C(CO)C(=O)[C@H](OC(=O)/C(C)=C/CO)[C@H]1C(C)C |  | inactive [at 33.1 µM] |  |
| COc1cc([C@H]2O[C@H](c3cc(OC)c4c(c3)OCO4)[C@H](C)[C@H]2C)cc(OC)c1OC | 9.31% [at 33.1 µM] (inactive) |  |  |
| CC(=O)O[C@H]1C[C@H](OC(C)=O)[C@]2(C)[C@H](CC[C@@]34O[C@@H]3C3=C(C)C(=O)O[C@@H]3C[C@H]42)C1(C)C |  | inactive [at 33.1 µM] |  |
| N#Cc1ccc(N2N=C3c4ccc(C(=O)O)cc4CC[C@@H]3[C@@H]2C2CCCC2)cc1Cl |  |  | 2000 nM (active) |
| C=C1C(=O)O[C@H]2C3=C(C)CCC[C@]3(C)C(=O)C[C@@H]12 | 12% (inactive) |  |  |
| CC(C)NCCCn1c(Sc2cc3c(cc2I)OCO3)nc2c(N)ncnc21 |  | inactive |  |
| CC(C)(C[C@@](O)(Cc1cc2ccncc2[nH]1)C(F)(F)F)c1cc(F)ccc1O | 49.5% (inactive) |  |  |
| COc1cccc(NCCC2(c3ccccc3)CC(C)(C)OC(C)(C)C2)c1 | -18.7% (inactive) |  |  |
| CNCCC(c1cccs1)c1ccc(O)c2ccccc12 (stereo not given) | 182% (inactive) |  |  |
| CCN(CC)C(=O)C(c1ccccc1)N1CCN(c2ccc(NC(=O)c3ccccc3-c3cccnc3)cc2F)CC1 (stereo not given) | 43.2% (inactive) |  |  |
| COc1cc(C(=O)O)ccc1NC(=O)C1NC(CC(C)(C)C)C(C#N)(c2ccc(Cl)cc2F)C1c1cccc(Cl)c1F (stereo not given) | -21.5% (inactive) |  |  |
| CCCC(=O)C1(c2ccccc2)CCN(C(=O)[C@@H](Cc2ccc(OC)cc2)NC(=O)[C@@H](N)Cc2cncn2C)CC1 | 1.98% (inactive) |  |  |
| Cc1cccc(CC(=O)N2CCc3c2ccc(-c2cn(C)c4ncnc(N)c24)c3F)n1 |  | inactive |  |
| COc1cc(C(C)C)c(Oc2cnc(N)nc2N)cc1I | 15% (inactive) |  |  |
| Cn1ncc(Cl)c1-c1cc(C(=O)N[C@H](CN)Cc2ccc(F)c(F)c2)sc1Cl | 338% (inactive) |  |  |
| O=C(Nc1ccccc1C(=O)Nc1ccc(CCO)cc1)c1ccc([N+](=O)[O-])cc1 | 31% (inactive) |  |  |
| O=C(NCCN1CCC(n2c(=O)[nH]c3ccccc32)CC1)c1ccc2ccccc2c1 |  | inactive |  |
| C=C1CC[C@@H](O)[C@]2(C)C[C@H]3OC(=O)C(=C)[C@H]3CC12 (stereo not given in full) | 13.8% (inactive) |  |  |
| COc1ccccc1N1CCN(CC(C(=O)NC(C)(C)C)c2ccccc2)CC1 (stereo not given) | 75.8% (inactive) |  |  |
